By inhibition is commonly meant the change of the read-out against control, counted positive when it falls.

We go through 35 compounds from ChEMBL document CHEMBL3433997, “St. Jude Leishmania screening dataset” (2016).

What all share (type): functional
Assay [1] concerns the target Solute carrier family 2, facilitated glucose transporter member 1 (Homo sapiens) (UniProt P11166). In words: ST_JUDE_LEISH: Cytotoxicity at 2uM final concentration against transgenic Leishmania Mexicana promastigotes LmGLUT1 that are glucose transport deficient and complemented with the human glucose transporter GLUT1. Activity is measured by DNA content using SYBR green in vitro.

Assay [2] addresses Hexose transporter 1 (Plasmodium falciparum) (UniProt O97467). Description: ST_JUDE_LEISH: Cytotoxicity at 2uM final concentration against transgenic Leishmania Mexicana promastigotes LmPfHT that are glucose transport deficient and complemented with the Plasmodium falciparum hexose transporter. Activity is measured by DNA content using SYBR green in vitro.
In assay [3] the target is Glucose transporter (Leishmania mexicana) (UniProt O61059). Description: ST_JUDE_LEISH: Cytotoxicity at 2uM final concentration against transgenic Leishmania Mexicana promastigotes LmGT2 that are glucose transport deficient and complemented with the L. Mexicana glucose transporter 2. Activity is measured by DNA content using SYBR green in vitro.

Sequence of Solute carrier family 2, facilitated glucose transporter member 1 (Homo sapiens) (P11166 whole entry): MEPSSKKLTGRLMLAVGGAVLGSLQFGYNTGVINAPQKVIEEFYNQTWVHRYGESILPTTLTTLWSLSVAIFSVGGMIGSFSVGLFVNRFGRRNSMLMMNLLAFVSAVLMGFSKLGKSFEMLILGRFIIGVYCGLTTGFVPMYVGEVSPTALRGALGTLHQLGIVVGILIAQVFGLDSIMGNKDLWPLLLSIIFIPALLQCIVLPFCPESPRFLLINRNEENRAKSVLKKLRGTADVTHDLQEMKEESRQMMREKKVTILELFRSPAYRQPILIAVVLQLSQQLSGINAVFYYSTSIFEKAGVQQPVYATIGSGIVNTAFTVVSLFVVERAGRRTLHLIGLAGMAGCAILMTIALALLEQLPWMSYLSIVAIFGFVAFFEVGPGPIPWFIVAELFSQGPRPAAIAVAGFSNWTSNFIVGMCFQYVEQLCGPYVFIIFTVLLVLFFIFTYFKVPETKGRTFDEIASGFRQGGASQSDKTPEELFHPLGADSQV

Take `CC(C)c1ccc(Nc2nc(NCCc3c[nH]cn3)nc(NCc3ccccc3)n2)cc1`: the inhibition in assay [1] was determined as 1.58%; in assay [2], 1.6%; in assay [3], 0.61%.
For `CC1(C)NC(N)=NC(=N)N1OCCCOc1ccc([N+](=O)[O-])cc1`, the inhibition in assay [1] came out at 0.81%; in assay [2], 0.61%; in assay [3], 0.11%.
The corresponding values for `CCCCCCCC1CCN(C[C@H](O)c2ccnc3ccc(OC)cc23)CC1` are 2.75%, 0.96% and 2.08%.
The like results for `CN(C)c1ccc(N2C(N)=NC(N)=NC23CCCC3)cc1` were, in that order, -0.69%, -0.9% and -3.85%.
Take `CC[C@H](C)CNC(=O)c1cncc(-c2ccc(CNCCCc3ccccc3)cc2)c1`: the inhibition was 1.47% in assay [1], -1.11% in assay [2] and -2.21% in assay [3].
`CCCN(C(=O)c1ccccc1C)c1nnc(-c2cccc(C)c2)s1`: the values for the inhibition in assay [1], in assay [2] and in assay [3] were -3.02%, -1.93% and -2.31%, respectively.
On to `CN(C)CCOc1cc(NC(=O)Nc2ccc(-c3ccccc3)cc2)ccc1I`, for which the inhibition in assay [1] stood at 12.5%; in assay [2] it was 12.7%; in assay [3], 12.6%.
Turning to `CCOc1cccc2nc(NCCCNCc3ccc(Cl)c(Cl)c3)cc(NCCCNCc3ccc(Cl)c(Cl)c3)c12`, the inhibition in assay [1] was -3.5%; in assay [2], -0.94%; in assay [3] it was -0.45%.
Regarding `O=C(NCC1CCN(Cc2ccsc2)C1)c1cc(-c2cccc(C(F)(F)F)c2)cs1` (stereo not given), the results for the inhibition in assay [1], in assay [2] and in assay [3] were 1.96%, 0.91% and 3.66%, respectively.
The corresponding values for `Cc1ccccc1CNC(=O)Nc1cccc(-c2csc(NC(=N)N)n2)c1` are 0.55%, 0.56% and 4.51%.
For `O=C(/C=C/c1ccc(Cl)c(Cl)c1)NC1CCC(CN2CCC(c3nc4ccccc4s3)CC2)CC1` (stereo not given), the inhibition in assay [1] is 0.92%; in assay [2], 5.64%; in assay [3], -1.65%.
As for `c1cc(C2=NC3CCCCC3N2)ccc1OCCCCCOc1ccc(C2=NC3CCCCC3N2)cc1` (stereo not given), the inhibition in assay [1] turned out to be 2.83%; in assay [2], 5.62%; in assay [3], 1.28%.
As to `CN1CCCC1CCNC(=O)[C@H](CC1CCCCC1)NC(=O)c1ccc(O)c(-c2ccc(Cl)c(Cl)c2)c1` (stereo not given in full), the inhibition in assay [1] was found to be 8.26%; in assay [2], 10.3%; in assay [3] it was 6.63%.
Regarding `O=C(NCCCCCN1CCC(c2c[nH]c3ccccc23)CC1)c1ccc(-c2cccnc2)cc1`, the inhibition came out at 1.86% in assay [1], 0.85% in assay [2] and 1.15% in assay [3].
Take `COc1ccc(C(c2ccc(N(C)C)cc2)c2ccc(N(C)C)cc2)cc1`: the results for the inhibition in assay [1], in assay [2] and in assay [3] were 95.3%, 94.5% and 84.9%, respectively.
`CCn1c(Cc2ccccc2)nnc1SCC(=O)N1c2ccccc2Sc2ccccc21`: the inhibition in assay [1] was determined as 4.01%; in assay [2], 3.52%; in assay [3], 2.39%.
As for `Oc1ccccc1CN(CCCN(Cc1ccccn1)Cc1ccccc1O)Cc1ccccn1`, the figures for the inhibition in assay [1], in assay [2] and in assay [3] were 4.2%, 3.15% and 4.96%, respectively.
With `Cc1cccc2nc(-c3cccc(-c4cccc(NC(=O)Cc5ccc[n+]([O-])c5)c4)c3)[nH]c12`, the inhibition came out at 1.71% in assay [1], 1.78% in assay [2] and 0.81% in assay [3].
The corresponding values for `O=C(Nc1ccc(CCNC2=NCCN2)cc1)Nc1ccc(CCNC2=NCCN2)cc1` are 3.77%, 3.97% and 3.62%.
In the case of `COc1ccc(C(=O)Nc2nonc2-c2ccc(OC)c(OC)c2)cc1Cl`, the inhibition was -0.82% in assay [1], -0.18% in assay [2] and -0.55% in assay [3].
`CCN1CCCC1CNC(=O)c1cc2c(-c3ccc(Cl)cc3)nn(C)c2s1` (stereo not given): the values for the inhibition in assay [1], in assay [2] and in assay [3] were 2.89%, 5.39% and 2.6%, respectively.
Turning to `C[C@@H](COc1ccc(-c2ccccc2)cc1)CON1C(N)=NC(N)=NC1(C)C`, the inhibition came to 69.6% in assay [1], 76.5% in assay [2] and 50.3% in assay [3].
With `COc1cc(C(=O)NC2CCN(Cc3ccccc3)CC2)ccc1-c1nc2cc(Cl)c(Cl)cc2[nH]1`, the values for the inhibition in assay [1], in assay [2] and in assay [3] were 0.11%, 1.66% and 0.13%, respectively.
For the compound `O=C(Cc1ccc(NC(=O)c2ccc(O)c(-c3cccc([N+](=O)[O-])c3)c2)cc1)NCCN1CCCCC1`, the inhibition in assay [1] is -0.19%; in assay [2], -1.26%; in assay [3], -0.03%.
`CCNc1cc(C(=O)N[C@@H](Cc2ccccc2)[C@H](O)CNC2(Cc3cccc(Cl)c3)CCC2)cc(N2CCCCS2(=O)=O)c1`: the inhibition in assay [1] was -0.69%; in assay [2], 0.65%; in assay [3], 2.93%.
Turning to `O=C(NC1CCCCC1)C(c1cccs1)N(CCc1ccccc1)C(=O)c1ccco1` (stereo not given), the inhibition was found to be 1.57% in assay [1], 1.89% in assay [2] and 0.46% in assay [3].
Take `COc1ccccc1N1CCN(Cc2c(NC(C)=O)sc(C)c2C)CC1`: the inhibition stood at 0.73% in assay [1], 0.56% in assay [2] and 1.44% in assay [3].
On to `COc1ccc(-c2cc(-c3nc4cc(C(=O)N5CCOCC5)ccc4[nH]3)c(=O)n(C)c2)cc1OC`, for which the inhibition was determined as 2.76% in assay [1], 0.74% in assay [2] and 0.91% in assay [3].
`CC(C)C[C@H](NC(=O)c1cc2ccccc2s1)C(=O)N[C@H]1CCN(Cc2ccc(OC3CCN(C)C3)c(Cl)c2)C1` (stereo not given in full): the inhibition in assay [1] is 1.48%; in assay [2], 2.37%; in assay [3] it was -0.19%.
The corresponding values for `O=C(Nc1cccc(C(F)(F)F)c1)c1ccc(S(=O)(=O)NCC2CCCN(CC3CCCCC3)C2)cc1` (stereo not given) are 1.23%, 0.41% and -0.91%.
For the compound `CC(C)(C)c1ccc(CN2CCC(CNC(=O)c3cc(-c4ccccc4F)cs3)C2)cc1` (stereo not given), the inhibition in assay [1] was -1.08%; in assay [2], -2.3%; in assay [3], 0.9%.
For `CC1(C)N=C(N)N=C(N)N1OCCCOc1cc(Cl)c(Cl)cc1Cl`, the inhibition came out at 3.4% in assay [1], 4.05% in assay [2] and 2.71% in assay [3].
Turning to `O=c1cc(NCCCNC2CCOc3c(Cl)cccc32)[nH]c2ccccc12` (stereo not given), the inhibition in assay [1] came to 0.96%; in assay [2], 1.67%; in assay [3] it was 2.03%.
For the compound `Cc1cc(CN2C(=O)C(c3ccccc3)(c3ccccc3)N=C2N)c(C(F)(F)F)o1`, the inhibition in assay [1] was found to be 6.61%; in assay [2], 9.85%; in assay [3], 6.9%.
For the compound `Cc1nc(C)c(-c2ccc(Oc3ccc(Cl)cc3)c(Cl)c2)c(O)c1Br`, the inhibition in assay [1] was 2.21%; in assay [2], 3.03%; in assay [3], 1.91%.
